For orientation: AC50 means the concentration at which the activity in the assay is half-maximal.

Where “and” joins values, the source holds several entries; their conditions need not be identical. Identical values can stand only once. Records with an inconclusive call do not appear. A structure can be active in one record and inactive in another. Calls of active or inactive are those of the source. Rule for the calls: active = hit-call score of the fitted dose curve at least 0.9, where 1 is the maximum; inconclusive = response in the unintended direction; inactive = score below 0.9.

Chain of Cellular tumor antigen p53 (Homo sapiens) (P04637 whole entry, looked up, the tested form may be a part): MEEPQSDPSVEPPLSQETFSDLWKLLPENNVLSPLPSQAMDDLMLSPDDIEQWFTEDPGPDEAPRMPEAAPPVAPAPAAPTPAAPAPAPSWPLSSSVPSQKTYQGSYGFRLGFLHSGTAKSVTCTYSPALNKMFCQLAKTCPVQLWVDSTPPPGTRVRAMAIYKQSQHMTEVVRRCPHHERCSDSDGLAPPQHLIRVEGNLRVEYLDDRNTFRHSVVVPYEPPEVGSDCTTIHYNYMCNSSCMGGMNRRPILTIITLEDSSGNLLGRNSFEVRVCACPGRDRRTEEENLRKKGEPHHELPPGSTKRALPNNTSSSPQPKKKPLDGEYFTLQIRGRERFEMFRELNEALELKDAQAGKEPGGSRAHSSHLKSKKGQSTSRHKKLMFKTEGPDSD

This assay addresses Cellular tumor antigen p53 (Homo sapiens) (UniProt P04637). The assay can be described thus: TOX21_p53_BLA_p3_ratio: Tox21 HCT-116 p53 Agonism Beta-lactamase Assay, Ratio, Phase 3 (AID 2283596). An excerpt: TOX21_p53_BLA_p3 is a cell-based, single-readout assay that uses HCT116, a human intestinal cell line, […] in a 1536-well plate.TOX21_p53_BLA_p3_ratio is an assay readout measuring reporter gene via receptor activity and designed using inducible reporter (beta lactamase induction) detected with GAL4 b-lactamase reporter gene. The signal is derived from the ratio of cleaved (ch2) to uncleaved (ch1) reporter gene substrate used as the measure of target activity.Data from the assay component TOX21_p53_BLA_p3_ratio was analyzed into 1 assay endpoint. This assay endpoint, TOX21_p53_BLA_p3_ratio, was analyzed in the positive analysis fitting direction relative to DMSO as the negative control and baseline of activity. Using a type of inducible reporter, gain-of-signal activity can be used to understand changes in the reporter gene as they relate to the gene TP53. Furthermore, this assay endpoint can be referred to as a primary readout, because this assay has produced multiple assay endpoints where this ratio serves a reporter gene function to understand target activity. To generalize the intended target to other relatable targets, this assay endpoint is annotated to the DNA binding intended target family, where the subfamily is tumor suppressor.
Thawing Method: Place 14 mL of pre-warmed thaw medium into a 15 mL of conical tub. Remove the vial of cells to be thawed from liquid nitrogen and thaw rapidly by placing at 37C in a water bath with gentle agitation for 1-2 minutes. Decontaminate the vial by wiping with 70% ethanol before opening in a biological safety cabinet. Transfer the vial contents drop-wise into 14 mL of thaw medium in a sterile 15-mL conical tub. Centrifuge cells at 900 rpm for 4 minutes and resuspend in thaw medium. Transfer contents to the T75 tissue culture flask containing Thaw Medium and place flask in a humidified 37C/5% CO2 incubator. Switch to growth medium at first passage.Propagation Method: Aspirate medium, rinse once in DPBS, add 0.25% Trypsin/EDTA and swirl to coat the cell evenly. Add an equal volume of Growth Medium to inactivate Trypsin after 2-3 minutes incubation at 37C. Centrifuge cells at 900 rpm for 4 minutes and resuspend in growth medium. Cell should be passage or fed at least twice a week.Assay Protocol: Harvest cells from culture in growth medium and resuspend in assay medium. 2.2 Dispense 4000 cells/5 uL/well into 1536-well black/clear bottom plates using a Multidrop dispenser. After the cells were incubated at 37C for 5 hours, 23 nL of compounds dissolved in DMSO were transferred to the assay plate by a PinTool resulting in a 217-fold dilution. Incubate the plates for 16 hours at 37C, 5% CO2. Add 1 uL of 6X LiveBLAzer FRET B/G (CCF4-AM) Substrate Mixture to each well using a BioRAPTR dispenser and incubate the plates at room temperature for 2 hours. Measure fluorescence intensity at 460 and 530 nm emission and 405 nm excitation by an Envision detector. Data is expressed as the ratio of 460nm/530nm emissions. Add 4 uL of Cell-titer Glo to each well using BioRAPTR and incubate the plates at room temperature for 2 hours. Measure fluorescence intensity by a VewLux plate reader.
On to `CC(=O)Oc1ccccc1C(=O)O`, for which the result was inactive.

As to `CCCc1cc(=O)[nH]c(=S)[nH]1`, the outcome was inactive.

For the compound `Nc1ccc2c(c1)C(=O)c1ccccc1C2=O`, the outcome was inactive.

`Cc1cccc([N+](=O)[O-])c1C`: the outcome was inactive.

With `COc1ccc(S(=O)(=O)N2C(=O)[C@@](c3ccccc3OC)(N3C[C@H](O)C[C@H]3C(=O)N(C)C)c3cc(Cl)ccc32)c(OC)c1`, the result was inactive.

`O=C(O)Cc1ccccc1Nc1c(Cl)cccc1Cl`: the AC50 is 86 µM (active) and the result was inactive.

With `O=C(N[C@@H](Cc1ccccc1)[C@@H](O)C(=O)N1C[C@@H](O)[C@@H](O)C1)c1cc2cc(Cl)ccc2[nH]1`, the result was inactive.

Turning to `CCCCC(CC)COC(=O)CC(C(=O)OCC(CC)CCCC)S(=O)(=O)O` (stereo not given), the AC50 is 85.9 µM (active) and 83.5 µM (active); the result was inactive.

With `CC1=C(/C=C/C(C)=C/C=C/C(C)=C/CO)C(C)(C)CCC1`, the result was inactive.

With `COc1cc(S(=O)(=O)O)c(C)cc1N=Nc1c(O)ccc2cc(S(=O)(=O)O)ccc12`, the outcome was inactive.

On to `Cc1c(C(=O)O)c(O)cc2c1C(=O)c1c(O)c([C@@H]3O[C@H](CO)[C@@H](O)[C@H](O)[C@H]3O)c(O)c(O)c1C2=O`, for which the outcome was inactive.

With `COc1ccc(C)cc1N`, the outcome was inactive.

As for `COc1cc(/C=C/C(=O)CC(=O)/C=C/c2ccc(O)c(OC)c2)ccc1O`, the AC50 is 13.6 µM (active) and 35.3 µM (active) and 6.9 µM (active).

In the case of `CCNc1cccc(C)c1`, the outcome was inactive.

With `COc1ccc2c(c1)c(CC(=O)O)c(C)n2C(=O)c1ccc(Cl)cc1`, the result was inactive.

With `Nc1ccccc1N`, the AC50 is 68.5 µM (active) and the result was inactive.

On to `Cc1nc(-c2ccc3c(c2)CCN(CCC2CCC(NC(=O)/C=C/c4ccc(F)cc4)CC2)CC3)no1` (stereo not given), for which the result was inactive.

With `CCCCCCCCCCCCCCCC`, the outcome was inactive.

As to `CCOc1ccc2c(c1)C(C)=CC(C)(C)N2`, the result was inactive.

`CNCc1cc(F)ccc1Oc1ccc(Cl)c(Cl)c1`: the result was inactive.

Regarding `CC(=O)OC/C=C(\C)CCC=C(C)C`, the outcome was inactive.

Take `Cc1oc(-c2ccccc2)nc1CCOc1cccc2c1ccn2CCC(=O)O`: the result was inactive.

Regarding `C1CCC(SSC2CCCCC2)CC1`, the result was inactive.

As to `Cc1ccccc1Cl`, the outcome was inactive.

In the case of `COc1cc(-c2nc(NC(=O)c3cc4cc(C)cc(C)c4n3CC(=O)O)sc2CCC2CCCCC2)c(OC)cc1Cl`, the AC50 was 7.74 µM (active).

As to `CNC(=O)[C@H]1O[C@@H](n2cnc3c(NCc4cc(Cl)ccc4OCc4cc(C)no4)ncnc32)[C@H](O)[C@@H]1N`, the outcome was inactive.

With `Clc1cc(Cl)c(Cl)cc1Cl`, the outcome was inactive.

On to `O=c1[nH]cc(F)c(=O)[nH]1`, for which the AC50 was 2.99 µM (active) and 2.3 µM (active) and 5.29 µM (active).

For `Cc1ccc(N(C)C)cc1`, the outcome was inactive.

For `O=C(O)CCCCC(=O)O`, the result was inactive.

As to `CC(=O)C(C)=CC1C(C)=CCCC1(C)C` (stereo not given), the result was inactive.

In the case of `CN1CCCC1=O`, the result was inactive.

With `CCOC(=O)C(C)(C)Oc1ccc(Cl)cc1`, the outcome was inactive.

On to `CCCCCCCCCCCC(=O)OC`, for which the result was inactive.

On to `FC(F)(F)C(F)(F)C(F)(F)C(F)(F)C(F)(F)C(F)(F)CCI`, for which the outcome was inactive.

As for `CCCCCCCCCCCCCO`, the result was inactive.

In the case of `Cc1ccc(C(C)C)c(O)c1`, the result was inactive.

The record behind these values is PubChem BioAssay (EPA / NIEHS).
